Experimental data as given in the antibiotic and cytotoxicity screens of Wong et al. (2023).
In all, about 39,000 compounds went through this assay and about 3,300 (8.5%) were called active. Many of the other results were omitted from the sample, so actives are more common in it than they were.

tested on: HepG2; assay: cytotoxicity call (relative viability < 0.9); settings: 10 µM

| Structure (SMILES) | cytotoxicity call |
| --- | --- |
| C[C@H](CO)N1C[C@H](C)[C@H](CN(C)Cc2cccc(C(F)(F)F)c2)Oc2ncc(-c3ccc(F)cc3)cc2C1=O | inactive |
| C[C@H]1CN([C@@H](C)CO)C(=O)Cc2cc(NC(=O)Nc3ccc(F)cc3)ccc2O[C@@H]1CN(C)Cc1ccc(C(=O)Nc2ccccc2N)cc1 | inactive |
| COc1ccc(CNCC(=O)O)cc1 | inactive |
| COc1ccc(NC(=O)N(C)C[C@H]2OCCCC[C@H](C)Oc3ccc(NS(=O)(=O)c4cccs4)cc3C(=O)N([C@H](C)CO)C[C@@H]2C)cc1 | inactive |
| O=C(C[C@@H]1CC=CC[C@H](NC(=O)OCC2c3ccccc3-c3ccccc32)C(=O)O[C@H](c2ccccc2)CNC1=O)N[C@H](CO)Cc1ccccc1 | inactive |
| COc1ccc2c3c(n(c2c1)C)[C@H](CO)N(C[C@]13CCN(CC1)C(=O)C1CCOCC1)C(=O)C1CCOCC1 | inactive |
| C[C@@H]1CN([C@H](C)CO)C(=O)c2cc(NC(=O)Nc3cccc4ccccc34)ccc2O[C@H]1CN(C)CC1CCCCC1 | active |
| C=CCOC(=O)[C@H]1[C@@H]2C(=O)O[C@@H](c3ccccc3)[C@@H](c3ccccc3)N2[C@@H](c2ccc(OCCOC(=O)[C@H]3C[C@H]4C(=O)N5CCC[C@H]5C(=O)N4[C@H]3c3ccc(O)cc3)cc2)[C@]12C(=O)Nc1ccc(I)cc12 | inactive |
| Cc1noc(C)c1S(=O)(=O)Nc1ccc2c(c1)C(=O)N([C@H](C)CO)C[C@@H](C)[C@H](CN(C)Cc1ccc(C(F)(F)F)cc1)OCCCC[C@H](C)O2 | active |
| O=C(/C=C/c1ccc(O)c(O)c1)O[C@@H]1C[C@](O)(C(=O)O)C[C@@H](OC(=O)/C=C/c2ccc(O)c(O)c2)[C@H]1OC(=O)/C=C/c1ccc(O)c(O)c1 | inactive |
| CN1CCN(C(=O)C[C@H]2CC[C@@H]3[C@H](COC[C@H](O)CN3S(=O)(=O)c3cccc(F)c3)O2)CC1 | inactive |
| Cc1ccc(S(=O)(=O)N(C)C[C@H]2OCCCC[C@H](C)Oc3ccc(NC(=O)Nc4ccc(C(F)(F)F)cc4)cc3C(=O)N([C@H](C)CO)C[C@@H]2C)cc1 | inactive |
| CC(C)CC#Cc1ccc2c(c1)O[C@H](CN(C)S(=O)(=O)c1ccc(F)cc1)[C@@H](C)CN([C@@H](C)CO)S2(=O)=O | inactive |
| CC(C)NC(=O)Nc1ccc2c(c1)C(=O)N([C@@H](C)CO)C[C@H](C)[C@@H](CN(C)S(=O)(=O)c1cn(C)cn1)OCCCC[C@H](C)O2 | inactive |
| COc1ccc(NC(=O)N(C)C[C@H]2Oc3c(NC(=O)Nc4cccc5ccccc45)cccc3C(=O)N([C@H](C)CO)C[C@@H]2C)cc1 | inactive |
| COc1ccc2c3c([nH]c2c1)[C@@H](CO)N(C[C@]13CCN(CC1)C(=O)Nc1ccccc1)C(=O)Nc1ccc(cc1)F | inactive |
| C[C@H](CO)N1C[C@H](C)[C@H](CN(C)Cc2ccc(Oc3ccccc3)cc2)Oc2ccc(NC(=O)CCC(F)(F)F)cc2CC1=O | active |
| C[C@@H]1CCCCO[C@@H](CN(C)Cc2ccc(C(F)(F)F)cc2)[C@@H](C)CN([C@H](C)CO)C(=O)c2cc(NS(=O)(=O)c3cccs3)ccc2O1 | active |
| CC(C)[C@@H](CO)N1C(=O)[C@]2(C)[C@H]3C(=O)OCCC/C=C\[C@H]3O[C@]23C=CCN(c2ccc(Cl)cc2)C(=O)[C@@H]13 | inactive |
| C[C@@H]1CN([C@@H](C)CO)C(=O)c2cccc(NC(=O)c3ccc(-c4nccs4)cc3)c2O[C@H]1CN(C)C(=O)Nc1ccc2c(c1)OCO2 | inactive |
| Cc1ccc(S(=O)(=O)N2C[C@H](O)COC[C@H]3O[C@H](CC(=O)N4CCc5ccccc5C4)CC[C@@H]32)cc1 | inactive |

| Structure (SMILES) | cytotoxicity call |
| --- | --- |
| NCCc1[nH]cnc1-c1cccs1 | inactive |
| Cc1ccc(S(=O)(=O)N(C)C[C@@H]2OCCCC[C@H](C)Oc3ccc(NC(=O)Cc4ccccc4)cc3C(=O)N([C@H](C)CO)C[C@H]2C)cc1 | inactive |
| Cc1ccc(S(=O)(=O)N(C)C[C@H]2Oc3ccc(N(C)C)cc3CC(=O)N([C@H](C)CO)C[C@H]2C)cc1 | inactive |
| O=C(C[C@H]1CC[C@H]2[C@@H](COC[C@@H](O)CN2C(=O)Nc2ccc(Cl)c(Cl)c2)O1)NCc1ccncc1 | inactive |
| Cc1ccc(S(=O)(=O)N[C@H](C(=O)NCCn2cc(CCC(=O)NO)nn2)C(C)C)cc1 | inactive |
| CC(C)CNC(=O)[C@@]1(c2ccc([N+](=O)[O-])cc2)CC(=O)N(CC23CC4CC(CC(C4)C2)C3)[C@@H]1c1ccc(CO)cc1I | inactive |
| C[C@@H]1CN([C@@H](C)CO)C(=O)Cc2cc(NS(=O)(=O)c3ccccc3)ccc2O[C@H]1CN(C)Cc1ccc(-c2ccccc2)cc1 | inactive |
| CO[C@H]1CN(C)C(=O)c2cc(NC(=O)Nc3ccccc3F)ccc2OC[C@@H](C)N(CCC(F)(F)F)C[C@@H]1C | inactive |
| O=c1cc(-c2ccc(O)cc2)oc2cc(O)cc(O)c12 | inactive |
| CN1C(=O)c2cc(NC(=O)Cc3cccs3)ccc2OC[C@@H]2O[C@H](CC(=O)NCc3ccc(-c4ccccc4)cc3)CC[C@@H]21 | active |
| COCC#Cc1ccc2c(c1)O[C@H](CN(C)S(=O)(=O)c1ccc(OC)cc1)[C@@H](C)CN([C@H](C)CO)S2(=O)=O | inactive |
| COc1ccc(S(=O)(=O)Nc2ccc3c(c2)C(=O)N([C@H](C)CO)C[C@@H](C)[C@H](CN(C)Cc2ccccc2)OCCCC[C@@H](C)O3)cc1 | inactive |
| C[C@@H]1CN([C@H](C)CO)S(=O)(=O)c2ccc(C#CCC3CCCC3)cc2O[C@H]1CN(C)C(=O)CN(C)C | inactive |
| O=C(Nc1cc(C(F)(F)F)cc(C(F)(F)F)c1)Nc1cnn(-c2ccc([N+](=O)[O-])cc2)c1C(F)(F)F | active |
| CC(C)=CCCC(C)=CCOc1ccc2ccc(=O)oc2c1 | inactive |
| C[C@@H]1CN([C@H](C)CO)C(=O)c2cc(NC(=O)CCCCCC(=O)Nc3ccccc3N)ccc2O[C@H]1CN(C)Cc1ccccc1 | inactive |
| CN1C(=O)c2cc(NC(=O)c3cccs3)ccc2OC[C@H]2O[C@H](CC(=O)NCCN3CCCCC3)CC[C@H]21 | inactive |
| C[C@H](CO)N1C[C@H](C)[C@@H](CN(C)C(=O)Nc2cccc3ccccc23)Oc2ccc(NS(=O)(=O)c3ccc(F)cc3)cc2C1=O | inactive |
| COC(=O)C1=C2CC[C@H](CO)NC(=O)N[C@@H](Cc3ccccc3)C(=O)NCc3cn(nn3)C[C@H](Cc3ccccc3)NC(=O)c3oc(c(C(=O)OC)c3C(=O)OC)CC[C@H](CO)NC(=O)N[C@@H](Cc3ccccc3)C(=O)NCc3cn(nn3)C[C@H](Cc3ccccc3)NC(=O)C(=C1C(=O)OC)O2 | inactive |
| COc1ccc(CNC(=O)C[C@@H]2C[C@@H]3c4cc(NS(=O)(=O)c5ccc(F)cc5)ccc4O[C@@H]3[C@@H](CO)O2)cc1 | inactive |
| C[C@H]1CCCCO[C@H](CN(C)Cc2ccc(Cl)c(Cl)c2)[C@@H](C)CN([C@@H](C)CO)C(=O)c2cc(NC(=O)Nc3ccc(F)cc3)ccc2O1 | active |
